Results from the supplement of paper PMC11732987, “Enantioselective OTUD7B fragment discovery through chemoproteomics screening and high-throughput optimisation” (Communications Chemistry, 2025).

Tests used:
Assay in all cases: log2 ratio of Biotin-Ahx-Ub-VS probe labelling (fragment/DMSO); higher = less target engagement (more negative = stronger competition), active = hit call of the paper (q ≤ 0.05, log2 ratio ≤ -1)
Conditions in all cases: compound concentration: 200 uM; treatment time: 3 h
[1] = target: USP34 (UniProt Q70CQ2)
How it was run: (§1)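 Global-median-normalised Spectronaut label-free quantities were compared by unpaired t-test, and values are average log2 ratios of fragment over vehicle. Only proteins with ≥2 unique peptides were used. HEK293T lysate (495 µg per sample) was treated in triplicate with fragment at 200 µM or vehicle for 3 h and then with Biotin-Ahx-Ub-VS at 0.5 µM final for 1 h. Labelled DUBs were then NeutrAvidin-enriched, digested with LysC and trypsin, and run by diaPASEF LC-MS/MS.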

[2] = target: T1, USP36 (UniProt Q9P275)
T1 sequence (whole entry): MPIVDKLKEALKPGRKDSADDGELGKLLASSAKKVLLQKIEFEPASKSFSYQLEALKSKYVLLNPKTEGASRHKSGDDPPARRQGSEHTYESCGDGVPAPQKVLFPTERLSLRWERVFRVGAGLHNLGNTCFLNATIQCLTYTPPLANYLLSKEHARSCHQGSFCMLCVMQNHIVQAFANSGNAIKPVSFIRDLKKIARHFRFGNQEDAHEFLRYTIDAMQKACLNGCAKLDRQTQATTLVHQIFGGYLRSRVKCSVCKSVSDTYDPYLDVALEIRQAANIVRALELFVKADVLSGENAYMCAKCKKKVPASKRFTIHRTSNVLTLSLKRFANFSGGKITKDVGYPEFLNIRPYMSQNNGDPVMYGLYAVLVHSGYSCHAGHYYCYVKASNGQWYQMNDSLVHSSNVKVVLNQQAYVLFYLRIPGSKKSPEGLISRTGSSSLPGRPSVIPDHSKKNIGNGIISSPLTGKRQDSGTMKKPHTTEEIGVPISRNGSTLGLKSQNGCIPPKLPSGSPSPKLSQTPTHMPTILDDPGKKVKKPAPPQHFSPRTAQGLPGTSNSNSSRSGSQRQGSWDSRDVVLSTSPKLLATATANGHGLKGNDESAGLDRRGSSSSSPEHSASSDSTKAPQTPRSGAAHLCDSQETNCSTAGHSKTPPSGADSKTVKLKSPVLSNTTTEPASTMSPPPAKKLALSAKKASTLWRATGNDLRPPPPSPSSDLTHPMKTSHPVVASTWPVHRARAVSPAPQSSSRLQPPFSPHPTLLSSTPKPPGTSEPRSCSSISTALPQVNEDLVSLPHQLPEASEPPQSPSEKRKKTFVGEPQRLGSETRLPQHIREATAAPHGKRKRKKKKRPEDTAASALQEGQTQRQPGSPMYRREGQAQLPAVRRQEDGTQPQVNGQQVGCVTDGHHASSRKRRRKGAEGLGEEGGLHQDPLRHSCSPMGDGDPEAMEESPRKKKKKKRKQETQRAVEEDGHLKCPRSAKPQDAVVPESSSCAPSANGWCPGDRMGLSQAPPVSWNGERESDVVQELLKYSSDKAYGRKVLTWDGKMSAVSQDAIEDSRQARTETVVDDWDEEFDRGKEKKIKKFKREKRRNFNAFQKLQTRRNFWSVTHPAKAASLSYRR
How it was run: as §1

[3] = target: T2, USP38 (UniProt Q8NB14)
T2 sequence (whole entry): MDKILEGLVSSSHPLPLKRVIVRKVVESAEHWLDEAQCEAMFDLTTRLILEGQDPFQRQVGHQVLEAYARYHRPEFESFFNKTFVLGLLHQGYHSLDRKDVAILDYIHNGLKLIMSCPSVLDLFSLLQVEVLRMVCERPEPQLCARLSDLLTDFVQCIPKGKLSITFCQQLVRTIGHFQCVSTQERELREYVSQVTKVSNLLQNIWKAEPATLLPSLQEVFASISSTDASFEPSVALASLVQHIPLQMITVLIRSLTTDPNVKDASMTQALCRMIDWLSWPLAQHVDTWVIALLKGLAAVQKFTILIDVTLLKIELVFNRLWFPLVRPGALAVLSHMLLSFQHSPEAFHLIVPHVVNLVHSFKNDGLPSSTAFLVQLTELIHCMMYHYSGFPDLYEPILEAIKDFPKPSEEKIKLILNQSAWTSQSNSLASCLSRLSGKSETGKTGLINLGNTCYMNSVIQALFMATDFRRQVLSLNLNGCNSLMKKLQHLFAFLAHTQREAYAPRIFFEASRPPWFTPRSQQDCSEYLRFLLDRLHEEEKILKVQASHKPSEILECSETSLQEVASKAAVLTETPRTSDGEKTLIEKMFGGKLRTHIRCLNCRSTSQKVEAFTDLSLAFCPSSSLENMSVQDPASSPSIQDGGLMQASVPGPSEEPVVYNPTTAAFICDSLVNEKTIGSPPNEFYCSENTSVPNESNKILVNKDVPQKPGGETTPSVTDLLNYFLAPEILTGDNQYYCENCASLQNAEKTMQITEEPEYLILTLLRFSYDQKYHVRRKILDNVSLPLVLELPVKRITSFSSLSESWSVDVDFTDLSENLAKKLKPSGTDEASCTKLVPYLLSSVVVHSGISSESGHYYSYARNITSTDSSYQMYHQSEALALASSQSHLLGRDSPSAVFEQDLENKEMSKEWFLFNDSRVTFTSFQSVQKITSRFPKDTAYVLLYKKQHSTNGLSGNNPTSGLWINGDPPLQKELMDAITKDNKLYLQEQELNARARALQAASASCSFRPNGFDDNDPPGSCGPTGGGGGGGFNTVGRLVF
How it was run: as §1

[4] = target: T3, USP39 (UniProt Q53GS9)
T3 sequence (whole entry): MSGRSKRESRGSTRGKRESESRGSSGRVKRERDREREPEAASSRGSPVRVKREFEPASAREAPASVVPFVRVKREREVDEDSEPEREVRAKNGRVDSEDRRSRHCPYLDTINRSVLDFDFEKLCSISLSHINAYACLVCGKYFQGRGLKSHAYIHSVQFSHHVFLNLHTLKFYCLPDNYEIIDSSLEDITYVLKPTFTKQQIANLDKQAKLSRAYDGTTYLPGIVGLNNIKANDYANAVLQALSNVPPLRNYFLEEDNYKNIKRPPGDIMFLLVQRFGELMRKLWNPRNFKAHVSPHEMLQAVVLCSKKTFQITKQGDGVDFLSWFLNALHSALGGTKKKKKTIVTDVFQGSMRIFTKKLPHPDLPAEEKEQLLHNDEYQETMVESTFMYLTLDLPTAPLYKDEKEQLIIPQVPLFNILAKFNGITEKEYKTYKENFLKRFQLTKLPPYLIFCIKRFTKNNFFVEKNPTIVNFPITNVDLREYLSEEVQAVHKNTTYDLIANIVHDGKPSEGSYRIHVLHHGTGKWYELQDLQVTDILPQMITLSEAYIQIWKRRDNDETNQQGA
How it was run: as §1

[5] = target: T4, USP4 (UniProt Q13107)
T4 sequence (whole entry): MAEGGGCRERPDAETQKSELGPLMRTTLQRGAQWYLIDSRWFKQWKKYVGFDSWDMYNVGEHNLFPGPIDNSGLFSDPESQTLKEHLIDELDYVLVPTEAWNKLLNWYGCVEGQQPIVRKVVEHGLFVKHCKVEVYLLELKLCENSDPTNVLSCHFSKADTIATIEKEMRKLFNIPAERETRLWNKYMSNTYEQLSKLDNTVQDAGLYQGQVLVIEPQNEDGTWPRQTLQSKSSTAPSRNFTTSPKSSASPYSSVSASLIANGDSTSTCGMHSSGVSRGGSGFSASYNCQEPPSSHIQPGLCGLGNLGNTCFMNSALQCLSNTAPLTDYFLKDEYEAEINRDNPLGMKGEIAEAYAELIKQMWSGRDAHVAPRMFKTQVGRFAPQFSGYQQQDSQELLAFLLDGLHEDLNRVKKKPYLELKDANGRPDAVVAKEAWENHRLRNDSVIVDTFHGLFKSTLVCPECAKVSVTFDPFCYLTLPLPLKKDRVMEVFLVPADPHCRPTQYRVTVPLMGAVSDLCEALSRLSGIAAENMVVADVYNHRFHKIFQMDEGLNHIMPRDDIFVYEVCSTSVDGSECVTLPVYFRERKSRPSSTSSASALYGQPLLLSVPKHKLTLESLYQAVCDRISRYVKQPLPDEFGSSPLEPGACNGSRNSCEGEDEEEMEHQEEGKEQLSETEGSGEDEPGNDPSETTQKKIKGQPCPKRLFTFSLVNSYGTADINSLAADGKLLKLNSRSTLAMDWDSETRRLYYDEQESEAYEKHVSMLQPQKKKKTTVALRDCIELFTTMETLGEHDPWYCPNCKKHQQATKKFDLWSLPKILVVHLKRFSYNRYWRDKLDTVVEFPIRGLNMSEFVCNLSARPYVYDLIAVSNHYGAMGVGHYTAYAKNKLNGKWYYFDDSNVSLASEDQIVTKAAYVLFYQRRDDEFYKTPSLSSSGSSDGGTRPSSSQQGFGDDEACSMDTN
How it was run: as §1

Measured: log2 ratio of Biotin-Ahx-Ub-VS probe labelling

Chain of USP34 (Q70CQ2 whole entry, the tested form may be a part): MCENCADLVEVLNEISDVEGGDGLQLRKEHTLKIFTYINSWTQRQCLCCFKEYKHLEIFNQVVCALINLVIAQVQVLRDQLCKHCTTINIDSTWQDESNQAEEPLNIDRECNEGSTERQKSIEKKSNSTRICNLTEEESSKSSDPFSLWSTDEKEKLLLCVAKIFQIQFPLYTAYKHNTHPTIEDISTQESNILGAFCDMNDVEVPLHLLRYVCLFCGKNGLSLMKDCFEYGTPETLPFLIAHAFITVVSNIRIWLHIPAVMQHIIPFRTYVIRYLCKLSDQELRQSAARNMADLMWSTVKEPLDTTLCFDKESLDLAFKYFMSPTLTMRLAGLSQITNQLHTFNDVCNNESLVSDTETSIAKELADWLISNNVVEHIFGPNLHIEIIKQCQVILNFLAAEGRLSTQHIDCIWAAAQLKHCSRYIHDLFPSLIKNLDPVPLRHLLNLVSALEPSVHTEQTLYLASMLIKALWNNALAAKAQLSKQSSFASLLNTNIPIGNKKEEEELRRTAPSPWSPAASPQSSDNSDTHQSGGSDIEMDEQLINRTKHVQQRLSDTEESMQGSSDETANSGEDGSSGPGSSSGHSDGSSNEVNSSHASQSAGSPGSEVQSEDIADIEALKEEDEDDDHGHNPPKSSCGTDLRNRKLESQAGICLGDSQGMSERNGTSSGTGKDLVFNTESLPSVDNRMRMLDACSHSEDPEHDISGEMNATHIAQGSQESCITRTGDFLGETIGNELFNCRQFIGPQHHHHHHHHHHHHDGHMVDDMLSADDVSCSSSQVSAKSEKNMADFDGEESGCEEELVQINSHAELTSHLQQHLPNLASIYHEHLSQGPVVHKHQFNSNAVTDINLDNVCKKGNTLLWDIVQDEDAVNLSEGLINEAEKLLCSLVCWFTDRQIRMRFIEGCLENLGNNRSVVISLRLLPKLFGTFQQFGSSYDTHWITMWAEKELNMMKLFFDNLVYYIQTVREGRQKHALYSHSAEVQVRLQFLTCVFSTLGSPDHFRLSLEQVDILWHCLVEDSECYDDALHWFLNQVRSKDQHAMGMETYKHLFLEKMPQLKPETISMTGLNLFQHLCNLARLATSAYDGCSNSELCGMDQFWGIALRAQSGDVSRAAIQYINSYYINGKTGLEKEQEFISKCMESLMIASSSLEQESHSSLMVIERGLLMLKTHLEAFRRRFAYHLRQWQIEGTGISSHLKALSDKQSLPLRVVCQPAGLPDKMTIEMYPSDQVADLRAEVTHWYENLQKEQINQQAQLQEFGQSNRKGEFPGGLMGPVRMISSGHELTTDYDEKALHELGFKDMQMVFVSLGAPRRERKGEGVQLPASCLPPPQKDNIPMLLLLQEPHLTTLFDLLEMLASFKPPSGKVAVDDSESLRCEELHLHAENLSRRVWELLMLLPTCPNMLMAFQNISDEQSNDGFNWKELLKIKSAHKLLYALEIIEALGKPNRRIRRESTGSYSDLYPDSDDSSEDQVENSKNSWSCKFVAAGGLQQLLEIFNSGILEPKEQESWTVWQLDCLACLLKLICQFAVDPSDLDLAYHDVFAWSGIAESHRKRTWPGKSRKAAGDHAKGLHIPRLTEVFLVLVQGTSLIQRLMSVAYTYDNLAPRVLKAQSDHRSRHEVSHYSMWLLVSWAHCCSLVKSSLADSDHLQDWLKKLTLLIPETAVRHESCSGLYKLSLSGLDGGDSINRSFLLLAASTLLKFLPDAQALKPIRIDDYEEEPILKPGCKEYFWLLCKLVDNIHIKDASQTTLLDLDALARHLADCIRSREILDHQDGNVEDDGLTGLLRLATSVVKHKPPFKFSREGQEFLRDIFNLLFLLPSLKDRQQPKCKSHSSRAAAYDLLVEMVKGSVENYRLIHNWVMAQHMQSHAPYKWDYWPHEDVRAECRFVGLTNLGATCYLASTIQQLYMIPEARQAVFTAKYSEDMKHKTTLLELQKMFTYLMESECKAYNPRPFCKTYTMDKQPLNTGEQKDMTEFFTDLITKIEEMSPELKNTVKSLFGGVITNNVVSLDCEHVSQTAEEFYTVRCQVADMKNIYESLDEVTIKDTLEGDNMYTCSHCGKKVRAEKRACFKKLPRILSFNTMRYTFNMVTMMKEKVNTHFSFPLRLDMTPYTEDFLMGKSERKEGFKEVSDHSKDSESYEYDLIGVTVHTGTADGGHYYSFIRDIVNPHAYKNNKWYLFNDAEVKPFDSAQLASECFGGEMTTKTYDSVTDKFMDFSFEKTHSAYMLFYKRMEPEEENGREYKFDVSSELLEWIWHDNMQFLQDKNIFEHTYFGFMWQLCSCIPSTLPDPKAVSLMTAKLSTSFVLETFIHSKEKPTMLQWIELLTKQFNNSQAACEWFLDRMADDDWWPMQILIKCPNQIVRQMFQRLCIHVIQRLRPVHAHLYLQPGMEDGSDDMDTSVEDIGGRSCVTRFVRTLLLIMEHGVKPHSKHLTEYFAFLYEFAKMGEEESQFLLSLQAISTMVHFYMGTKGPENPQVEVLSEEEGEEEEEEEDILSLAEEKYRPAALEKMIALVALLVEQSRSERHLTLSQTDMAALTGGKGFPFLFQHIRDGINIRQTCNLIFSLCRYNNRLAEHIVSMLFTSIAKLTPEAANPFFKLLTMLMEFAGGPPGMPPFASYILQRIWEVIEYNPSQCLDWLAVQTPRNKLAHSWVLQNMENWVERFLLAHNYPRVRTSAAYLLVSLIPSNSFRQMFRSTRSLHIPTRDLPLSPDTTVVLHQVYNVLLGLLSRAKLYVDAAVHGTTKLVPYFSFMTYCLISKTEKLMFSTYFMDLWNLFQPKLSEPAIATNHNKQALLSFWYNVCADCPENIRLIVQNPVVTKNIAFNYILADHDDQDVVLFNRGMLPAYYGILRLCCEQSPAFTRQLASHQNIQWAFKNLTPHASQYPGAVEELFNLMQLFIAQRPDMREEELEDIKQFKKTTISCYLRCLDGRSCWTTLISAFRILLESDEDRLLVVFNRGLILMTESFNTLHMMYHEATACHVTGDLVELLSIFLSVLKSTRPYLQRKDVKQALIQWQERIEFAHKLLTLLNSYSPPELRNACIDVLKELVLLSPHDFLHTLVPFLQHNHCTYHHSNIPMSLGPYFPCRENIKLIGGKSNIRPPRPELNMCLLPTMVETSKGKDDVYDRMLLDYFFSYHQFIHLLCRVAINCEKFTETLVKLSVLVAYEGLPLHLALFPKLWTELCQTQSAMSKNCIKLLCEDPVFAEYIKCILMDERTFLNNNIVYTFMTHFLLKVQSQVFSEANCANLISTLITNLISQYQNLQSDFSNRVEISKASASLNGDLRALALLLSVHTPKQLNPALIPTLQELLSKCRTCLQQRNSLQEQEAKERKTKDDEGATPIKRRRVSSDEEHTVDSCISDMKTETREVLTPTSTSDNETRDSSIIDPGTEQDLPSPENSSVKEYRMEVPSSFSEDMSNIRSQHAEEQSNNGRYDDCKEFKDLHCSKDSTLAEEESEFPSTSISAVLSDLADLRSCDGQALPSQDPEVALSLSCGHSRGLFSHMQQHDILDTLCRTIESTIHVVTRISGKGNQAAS

Cl.Cn1nc2c(c1CNC(=O)CCl)CCCC2
inactive: [1] -0.177 | [2] -0.0094 | [3] 0.0557 | [4] 0.242 | [5] 0.0436
